This note sets out measurements from PubChem BioAssay.

Calls of active or inactive are those of the source. Unless noted, no rule for the calls is given here.

Assay [1] concerns Wnt5a (protein binding on small-molecule microarray). Put plainly: Wnt5a binders on small-molecule microarray, primary screen, biophysical, 635/667 nm fluorescence (AID 1142).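 Also: fluorescence read at 667 nm with signal to noise per printed feature.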 The note with it: 635 nm fluorescence, higher = more signal.
Assay [2] in a line: cell viability in Huh7 cells, primary screen, cytotoxicity control for HCV replication inhibitor project, CellTiter-Glo luminescence, basal, 48 h (AID 1143).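 Also: Huh7 hepatoma cells carrying a hepatitis C replication reporter with no stimulus; test concentration not given here.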 The note with it: Huh7 HCV replicon, higher = more signal, called active from +8 up or from −8 down. Background: Cellular ATP, detected with luciferase, serves as a proxy for viable cell number.
The nature of assay [3]: P. aeruginosa biofilm formation inhibitors, primary screen, PAO1 strain, BacTiter-Glo luminescence, LB-PBS (AID 1144). The note with it: 12 h, higher = more signal.
A short description of assay [4]: CREB reporter modulators without forskolin, primary screen, cell-based, PC12, CRE-LacZ reporter, unstimulated (AID 1145). The note with it: no forskolin, luminescence, 4.5 h, higher = more signal, called active from +8 up or from −8 down.
Assay [5] in a line: CREB reporter modulators under forskolin, primary screen, cell-based, PC12, CRE-LacZ reporter, forskolin-stimulated (AID 1146).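 Also: PC12 cells with 6xCRE LacZ reporter stimulated by forskolin 10 µM; beta-galactosidase reporter signal reflecting CREB driven transcription.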 The note with it: luminescence, 4.5 h, higher = more signal, called active from +8 up or from −8 down.
Assay [6] deals with Streptavidin (Streptomyces avidinii) (UniProt P22629). Put plainly: streptavidin binders on small-molecule microarray, primary screen, artefact control for SMM compound annotation, biophysical, 635/667 nm fluorescence (AID 1147).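 Also: signal reflects streptavidin binding to arrayed compounds as a control protein.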 The note with it: streptavidin binding, higher = more signal.
Sequence of Streptavidin (Streptomyces avidinii) (P22629 whole entry, looked up): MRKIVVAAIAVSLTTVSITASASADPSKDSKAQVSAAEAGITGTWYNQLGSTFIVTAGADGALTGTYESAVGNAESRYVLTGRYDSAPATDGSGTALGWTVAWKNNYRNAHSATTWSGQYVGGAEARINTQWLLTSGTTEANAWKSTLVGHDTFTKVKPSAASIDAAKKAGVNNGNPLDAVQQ
The nature of assay [7]: small-molecule binders of probe aInhba, primary screen, biochemical, small-molecule microarray, 635/667 nm fluorescence (AID 1148).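 Also: score merges 667nm spot fluorescence with signal-to-noise for antibody binding to printed compounds.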 The conditions noted are these: higher = more signal.
Assay [8] has as its target Torsin-1A (Homo sapiens) (UniProt O14656). The assay can be described thus: torsin A binders from cell lysate, primary screen, small-molecule microarray, wild-type, 635/667 nm (AID 1149). The note with it: COS7 hTOR1A-WT lysate, 635 nm fluorescence, higher = more signal.
Assay [9] has the same target. Put plainly: small-molecule binders of mutant TOR1A in lysate, primary screen, cell lysate, small-molecule microarray, COS7 lysate, 635/667 nm fluorescence (AID 1150).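 Also: score pools 667 nm emission and signal to noise measuring lysate protein binding.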 The note with it: COS7 hTOR1A mutant lysate, 635 nm fluorescence, higher = more signal.
In assay [10] the test system is Sonic hedgehog protein (Shh). Put plainly: small-molecule binders of Shh protein, primary screen, biochemical, small-molecule microarray, 635/667 nm fluorescence (AID 1151).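 Also: Shh protein binding to compounds spotted on small-molecule microarray slides; score combines spot fluorescence intensity with signal-to-noise across triplicate slides.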 The conditions noted are these: small-molecule microarray binding, 635 nm fluorescence; higher = more signal.
Assay [11] in a line: E. coli DRC41 culture turbidity changes, primary screen, E. coli filamentation inducer project, strain DRC41, OD650, 48 h (AID 1152).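 Also: E. coli MC1000 strain DRC41 lacking acrAB efflux pump and sulA.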 The conditions noted are these: E. coli DRC41 (acrAB sulA), higher = more signal, called active from +8 up or from −8 down.
Assay [12] in a line: small-molecule binders of probe aLefty1, primary screen, biochemical, small-molecule microarray, 635/667 nm fluorescence (AID 1153).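 Also: score merges spot fluorescence with signal-to-noise ratio from the scanned slide images.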 The conditions noted are these: higher = more signal.
Assay [13] can be described thus: PSAC antagonists in infected red cells, primary screen, cell-based, P. falciparum Indochina, OD700, 1 h (AID 1154). The conditions noted are these: P. falciparum Indochina infected RBC osmotic lysis, higher = more signal, called active from +8 up or from −8 down.
Assay [14] is described as follows: PSAC antagonists in infected red cells, primary screen, cell-based, P. falciparum Indochina, OD700, 2 h (AID 1155).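 Also: lysis reports solute entry through the parasite surface anion channel PSAC; channel blockers reduce lysis of infected cells.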 The note with it: P. falciparum Indochina infected erythrocytes, osmotic lysis OD700; higher = more signal, called active from +8 up or from −8 down.
Assay [15] can be described thus: osmotic lysis modulators in infected erythrocytes, primary screen, PSAC antagonist project, cell-based, P. falciparum Indochina, OD700, 3 h (AID 1156). The note with it: higher = more signal, called active from +8 up or from −8 down.
Assay [16] can be described thus: PSAC antagonists in infected red cells, primary screen, cell-based, P. falciparum Indochina, OD700, 18 h (AID 1157). The note with it: P. falciparum Indochina infected erythrocytes, osmotic lysis OD700, 18 h; higher = more signal, called active from +8 up or from −8 down.
The nature of assay [17]: modulators of S6 phosphorylation in cells, primary screen, cell-based, A549, cytoblot, luminescence, serum-stimulated (AID 1158).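 Also: serum-stimulated A549 lung adenocarcinoma cells; signal is phosphorylated S6 detected by cytoblot immunostaining with HRP secondary.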 The note with it: A549 phospho-S6 cytoblot, 5 h, higher = more signal.
The target in assay [18] is NADPH oxidase 2 (Homo sapiens) (UniProt P04839). The assay can be described thus: NOX2-dependent H2O2 signal modulators, primary screen, NOX inhibitor project, cell-based, HEK293-NOX2, PMA-stimulated, Amplex Red fluorescence (AID 1159). Also: test concentration not given here. The conditions noted are these: 45 min, higher = more signal, called active from +8 up or from −8 down.
Sequence of NADPH oxidase 2 (Homo sapiens) (P04839 whole entry, looked up): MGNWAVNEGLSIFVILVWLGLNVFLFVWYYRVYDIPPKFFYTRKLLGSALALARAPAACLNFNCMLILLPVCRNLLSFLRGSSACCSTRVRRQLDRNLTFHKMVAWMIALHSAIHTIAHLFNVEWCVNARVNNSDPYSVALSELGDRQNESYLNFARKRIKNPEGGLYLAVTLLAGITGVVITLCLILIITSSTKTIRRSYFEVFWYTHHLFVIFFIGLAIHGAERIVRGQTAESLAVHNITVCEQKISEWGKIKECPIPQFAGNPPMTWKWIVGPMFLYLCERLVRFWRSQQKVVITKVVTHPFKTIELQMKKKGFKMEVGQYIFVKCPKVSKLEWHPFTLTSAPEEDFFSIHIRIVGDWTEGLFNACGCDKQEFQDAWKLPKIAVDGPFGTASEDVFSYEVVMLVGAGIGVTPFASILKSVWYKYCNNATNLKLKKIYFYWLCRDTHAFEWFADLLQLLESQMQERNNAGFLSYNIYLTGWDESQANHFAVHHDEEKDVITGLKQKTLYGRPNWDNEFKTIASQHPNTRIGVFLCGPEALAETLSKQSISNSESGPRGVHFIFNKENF
Assay [19] concerns the target NADPH oxidase 4 (Homo sapiens) (UniProt Q9NPH5). Put plainly: NOX4-dependent H2O2 signal modulators, primary screen, NOX inhibitor project, cell-based, HEK293-NOX4, tetracycline-induced, Amplex Red fluorescence (AID 1160). The conditions noted are these: 45 min, higher = more signal, called active from +8 up or from −8 down.
Assay [20] deals with NADPH oxidase 5 (Homo sapiens) (UniProt Q96PH1). The assay can be described thus: NOX5-dependent H2O2 signal modulators, primary screen, NOX inhibitor project, cell-based, HEK293-NOX5, Amplex Red fluorescence (AID 1161). The conditions noted are these: HEK293-NOX5, ionomycin, 45 min, higher = more signal.
Sequence of NADPH oxidase 5 (Homo sapiens) (Q96PH1 whole entry, looked up): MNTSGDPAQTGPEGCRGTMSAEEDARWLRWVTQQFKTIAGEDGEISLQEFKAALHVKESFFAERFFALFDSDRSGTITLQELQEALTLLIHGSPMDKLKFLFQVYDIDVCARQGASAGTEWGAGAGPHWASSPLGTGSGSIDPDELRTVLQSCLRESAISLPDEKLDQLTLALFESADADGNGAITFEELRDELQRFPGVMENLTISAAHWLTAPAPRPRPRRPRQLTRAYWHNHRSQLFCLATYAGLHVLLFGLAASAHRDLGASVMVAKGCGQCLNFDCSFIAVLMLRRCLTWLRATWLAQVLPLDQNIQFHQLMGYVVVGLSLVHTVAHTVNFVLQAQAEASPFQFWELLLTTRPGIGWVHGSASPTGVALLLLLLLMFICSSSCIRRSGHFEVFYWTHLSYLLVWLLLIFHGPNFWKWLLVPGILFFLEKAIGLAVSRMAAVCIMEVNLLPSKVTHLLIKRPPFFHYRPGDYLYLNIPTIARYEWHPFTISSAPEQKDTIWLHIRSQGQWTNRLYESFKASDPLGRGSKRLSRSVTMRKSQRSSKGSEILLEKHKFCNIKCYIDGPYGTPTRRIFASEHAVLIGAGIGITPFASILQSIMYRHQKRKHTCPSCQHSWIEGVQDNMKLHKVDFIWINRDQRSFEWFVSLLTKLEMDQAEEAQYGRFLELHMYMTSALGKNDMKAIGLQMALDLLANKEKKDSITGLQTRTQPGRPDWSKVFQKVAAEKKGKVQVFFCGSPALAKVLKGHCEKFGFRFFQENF

Sequence of NADPH oxidase 4 (Homo sapiens) (Q9NPH5 whole entry, looked up): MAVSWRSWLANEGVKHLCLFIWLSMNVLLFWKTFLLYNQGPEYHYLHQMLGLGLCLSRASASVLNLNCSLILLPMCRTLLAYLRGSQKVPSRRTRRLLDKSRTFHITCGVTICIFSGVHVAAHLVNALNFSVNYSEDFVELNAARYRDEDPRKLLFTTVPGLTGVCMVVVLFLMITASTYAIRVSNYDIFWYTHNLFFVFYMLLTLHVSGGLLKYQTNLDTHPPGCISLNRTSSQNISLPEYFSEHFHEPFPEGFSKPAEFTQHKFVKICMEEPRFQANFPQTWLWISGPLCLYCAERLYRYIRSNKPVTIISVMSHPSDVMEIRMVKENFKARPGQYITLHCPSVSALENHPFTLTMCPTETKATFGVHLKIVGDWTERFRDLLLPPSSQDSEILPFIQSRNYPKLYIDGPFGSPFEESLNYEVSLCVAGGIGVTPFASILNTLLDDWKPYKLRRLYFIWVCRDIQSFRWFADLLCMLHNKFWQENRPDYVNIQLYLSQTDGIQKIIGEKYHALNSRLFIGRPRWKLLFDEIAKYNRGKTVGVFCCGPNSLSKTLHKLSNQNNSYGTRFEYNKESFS
Sequence of Torsin-1A (Homo sapiens) (O14656 whole entry, looked up): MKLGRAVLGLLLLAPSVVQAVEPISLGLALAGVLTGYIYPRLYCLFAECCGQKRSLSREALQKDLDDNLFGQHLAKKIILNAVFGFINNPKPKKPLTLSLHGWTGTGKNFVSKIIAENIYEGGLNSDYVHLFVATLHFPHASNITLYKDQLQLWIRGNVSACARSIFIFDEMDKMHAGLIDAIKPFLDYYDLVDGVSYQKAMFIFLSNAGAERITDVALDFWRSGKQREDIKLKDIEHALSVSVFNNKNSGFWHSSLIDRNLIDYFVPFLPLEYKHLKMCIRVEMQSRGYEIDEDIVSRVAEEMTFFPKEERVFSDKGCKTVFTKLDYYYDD

As to `CC(=O)OC[C@H]1O[C@H](C#CCC2CCCCC2)C=C[C@@H]1OC(C)=O`, the composite z-score in [1] is 0.293; in assay [6] it was 0.176; in assay [7] it was -0.0589; with Torsin-1A (Homo sapiens) [8], 0.419; with Torsin-1A (Homo sapiens) [9], 0.96; in assay [10], 1.17. This compound displayed a composite z-score in assay [12] of -0.19. Besides, the z-score in assay [2] was -2.43 (inactive); in assay [3], 0.135 (inactive); in assay [4], 0.105 (inactive); in assay [5], 0.483 (inactive); in assay [11] it was 0.457 (inactive); in [13], 2.09 (inactive). For the same compound, the z-score in assay [14] is 0.138 (inactive); in assay [15], 0.0473 (inactive); in assay [16] it was 0.125 (inactive); in [17] it was -0.274; in assay [18] it was 0.217 (inactive); in assay [19] it was 0.556 (inactive). This compound registered a z-score in assay [20] of 1.74.

For `CCCNC(=O)OC[C@H]1O[C@H](CCON=C2C[C@@H](O)[C@@H](O)[C@@H]3[C@@H]4C(=O)N(CC)C(=O)[C@@H]4CC[C@@H]23)C=C[C@@H]1Oc1ccc(OC)cc1`, the composite z-score in [1] stood at 0.0561; in [6] it was 0.842; in assay [7] it was 0.0256; with Torsin-1A (Homo sapiens) [8] it was 0.509; with Torsin-1A (Homo sapiens) [9], 0.43; in [10], 1.33. Besides, in assay [12], the composite z-score is 0.186. Further, the z-score in [2] is -0.402 (inactive); in assay [3], 1.08 (inactive); in [4] it was 0.68 (inactive); in assay [5], 0.23 (inactive); in assay [11], 0.599 (inactive); in assay [13], 1.69 (inactive). For the same compound, the z-score is 0.584 (inactive) in assay [14]; -0.0328 (inactive) in assay [15]; 0.368 (inactive) in [16]; -0.432 in [17]; -0.708 (inactive) in assay [18]; 0.471 (inactive) in assay [19]. Besides, in assay [20], the z-score was -0.818.

For `C[C@@H]1CC[C@H]2C(=O)OC(Cc3ccccc3)CN2[C@H]1c1ccc(Br)cc1` (stereo not given in full), the composite z-score was -0.0444 in [1]; 0.221 in assay [6]; -0.0963 in assay [7]; 0.172 in the assay with Torsin-1A (Homo sapiens) [8]; -0.0439 with Torsin-1A (Homo sapiens) [9]; 0.513 in assay [10]. In addition, the composite z-score in assay [12] is -0.0111. Besides, the z-score in assay [2] was -0.395 (inactive); in assay [3], 0.7 (inactive); in [4] it was 1.2 (inactive); in [5] it was -0.517 (inactive); in assay [11] it was 0.283 (inactive); in [13] it was 1.96 (inactive). The z-score in assay [14] was 0.728 (inactive); in [15] it was -0.23 (inactive); in [16], 0.54 (inactive); in assay [17], -0.0843; in assay [18], 0.379 (inactive); in [19], 0.268 (inactive). This compound yielded a z-score in assay [20] of 0.151.

For `CCN1C(=O)[C@H]2[C@H]3[C@H](O)[C@H](O)CC(=NO[C@@H]4O[C@H](CO)[C@@H](O)[C@H](O)[C@H]4O)[C@H]3CC[C@H]2C1=O`, the composite z-score is 0.534 in assay [1]; 0.473 in assay [6]; -0.0873 in assay [7]; 0.261 in the assay with Torsin-1A (Homo sapiens) [8]; 0.577 with Torsin-1A (Homo sapiens) [9]; 0.47 in assay [10]. In assay [12], this compound displayed a composite z-score of -0.234. For the same compound, the z-score in assay [2] is -1.31 (inactive); in assay [3] it was 0.427 (inactive); in assay [4], 0.246 (inactive); in assay [5], 0.322 (inactive); in [11], -0.462 (inactive); in [13], -0.875 (inactive). In addition, the z-score in assay [14] is 0.0108 (inactive); in assay [15], -0.677 (inactive); in assay [16], 0.109 (inactive); in [17] it was -0.218; in assay [18], 1.4 (inactive); in assay [19], 0.422 (inactive). This compound had a z-score in [20] of -1.28.

As for `CC(C)[C@@H](OCc1ccccc1)[C@H](C)C=NOC[C@@H](O)[C@H]1O[C@@H]2OC(C)(C)O[C@@H]2[C@H]1O`, the composite z-score in [1] is 0.332; in [6], 1.61; in [7], -0.0695; with Torsin-1A (Homo sapiens) [8] it was 0.298; in the assay with Torsin-1A (Homo sapiens) [9], 0.284; in assay [10] it was 0.587. This compound returned a composite z-score in assay [12] of -0.25. Besides, the z-score was 0.226 (inactive) in assay [2]; 0.0464 (inactive) in assay [3]; -0.408 (inactive) in assay [4]; 0.307 (inactive) in [5]; -1.74 (inactive) in assay [11]; 0.0248 (inactive) in assay [13]. Besides, the z-score in assay [14] was -0.211 (inactive); in assay [15], 0.122 (inactive); in [16] it was 0.124 (inactive); in assay [17], -0.898; in [18], 1.09 (inactive); in [19] it was -1.94 (inactive). Further, the z-score in assay [20] was determined as 0.165.
